In PubChem BioAssay (NCI) one finds growth inhibition data, which are given here for twelve compounds.

Experiment [1] is described as follows: NCI Yeast Anticancer Drug Screen. Data for the rad50 strain (AID 155).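 Note: 0% = growth of vehicle-only cultures of the same strain.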 As to conditions: S. cerevisiae rad50 strain growth inhibition, hits give high values. Put shortly: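 Vehicle-treated cultures provide the reference for the growth inhibition reported for compound-exposed, repair-deficient yeast.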
Experiment [2] is described as follows: NCI Yeast Anticancer Drug Screen. Data for the mec2-1 strain (AID 157). To be noted: S. cerevisiae mec2-1 strain, hits give high values. Summed up:
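Readout is yeast growth inhibition, normalised to vehicle-treated controls, in the mec2-1 strain exposed to compound.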

Experiment [3] in a line: NCI Yeast Anticancer Drug Screen. Data for the sgs1 mgt1 strain (AID 161).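 Note: 0% = growth of cultures given vehicle only.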 To be noted: S. cerevisiae sgs1 mgt1 strain, hits give high values. Put shortly: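 Yeast cells carrying a defined DNA-repair defect were exposed to test compounds. Growth inhibition was measured relative to vehicle-treated controls.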
A short description of experiment [4]: NCI Yeast Anticancer Drug Screen. Data for the cln2 rad14 strain (AID 165).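 Note: 0% = growth equal to vehicle treated cultures.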 To be noted: S. cerevisiae cln2 rad14 strain, hits give high values. Summed up: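 Relative to vehicle controls, growth inhibition of compound-treated cln2 rad14 yeast was recorded.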
Experiment [5] can be described thus: NCI Yeast Anticancer Drug Screen. Data for the bub3 strain (AID 167). To be noted: S. cerevisiae bub3 mutant strain, hits give high values. Summed up:
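Mutant yeast screening strain plus compound; vehicle-treated cultures serve as the 0% inhibition reference.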

The nature of experiment [6]: NCI Yeast Anticancer Drug Screen. Data for the mlh1 rad18 strain (AID 175). As to conditions: S. cerevisiae mlh1 rad18 strain growth inhibition, hits give high values. Summed up: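 Test agents were incubated with a yeast strain of defined genotype (DNA damage repair defect). Inhibition of growth was derived by comparison with vehicle-exposed cultures.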
[7] abbreviates: at 5.0 µM (retest, dose inferred, filed as 0.5).
Where [8] appears, read: at 50.0 µM (retest, dose inferred, filed as 5.0).

The panel holds about 79,000 compounds, 15% with a hit somewhere; the sample as a whole holds those more often. Unmarked numbers belong to inactive results. The source made the active and inactive calls. Cut-off read from the data, not from the text of the source: active = growth inhibition above about 70%; inactive = the rest.

With `Nc1c(N)c(Cl)c(Cl)c(Cl)c1Cl`, the growth inhibition in experiment [1] (setting [7]) is 38%; in experiment [1] (setting [8]), 84% (active); in experiment [1] (at 50.0 µM), 87% (active); in experiment [2] (setting [7]), 58%; in experiment [2] (setting [8]), 91% (active); in experiment [2] (at 50.0 µM), 91.6% (active). The growth inhibition in experiment [3] (setting [7]) was 20%; in experiment [3] (setting [8]) it was 96% (active); in experiment [4] (setting [7]) it was 43%; in experiment [4] (setting [8]), 97% (active); in experiment [5] (setting [7]), 32%; in experiment [5] (setting [8]), 98% (active). In addition, the growth inhibition in experiment [6] (setting [7]) was 33%; in experiment [6] (setting [8]), 83% (active); in experiment [6] (at 50.0 µM), 87.3% (active).
`Cc1ccc2c(c1)sc(-c1ccc(N(C)C)cc1)[n+]2C`: the growth inhibition was 42% in experiment [1] (setting [7]); 92% (active) in experiment [1] (setting [8]); 90.7% (active) in experiment [1] (at 50.0 µM); 45% in experiment [2] (setting [7]); 96% (active) in experiment [2] (setting [8]); 91.8% (active) in experiment [2] (at 50.0 µM). In addition, the growth inhibition in experiment [4] (setting [7]) is 74% (active); in experiment [4] (setting [8]) it was 98% (active); in experiment [4] (at 50.0 µM), 89.1% (active); in experiment [5] (setting [7]) it was 67%; in experiment [5] (setting [8]) it was 98% (active); in experiment [5] (at 50.0 µM), 90.8% (active). Besides, the growth inhibition was 24% in experiment [6] (setting [7]), 86% (active) in experiment [6] (setting [8]) and 90.5% (active) in experiment [6] (at 50.0 µM).
For `CCCCCCC1N=C(N)N=C(N)N1c1cccc(Cl)c1` (centres undefined), the growth inhibition in experiment [1] (setting [7]) was 17%; in experiment [1] (setting [8]) it was 61%; in experiment [1] (at 50.0 µM) it was -25.1%; in experiment [3] (setting [7]), 8%; in experiment [3] (setting [8]) it was 55%; in experiment [3] (at 50.0 µM) it was 46.4%. For the same compound, the growth inhibition in experiment [4] (setting [7]) is 1%; in experiment [4] (setting [8]), 24%; in experiment [4] (at 50.0 µM) it was -53.5%; in experiment [5] (setting [7]), 34%; in experiment [5] (setting [8]), 81% (active); in experiment [5] (at 50.0 µM) it was 52.9%. The growth inhibition in experiment [6] (setting [7]) is 7%; in experiment [6] (setting [8]), 98% (active); in experiment [6] (at 50.0 µM), 89.6% (active).
With `O=C(c1ccccc1)C(Br)C(Br)c1ccccc1` (centres undefined), the growth inhibition in experiment [1] (setting [7]) was 31%; in experiment [1] (setting [8]) it was 96% (active); in experiment [1] (at 50.0 µM) it was 97.7% (active); in experiment [2] (setting [7]), 27%; in experiment [2] (setting [8]), 98% (active); in experiment [2] (at 50.0 µM), 98.8% (active). Moreover, the growth inhibition in experiment [4] (setting [7]) is 18%; in experiment [4] (setting [8]), 84% (active); in experiment [4] (at 50.0 µM) it was 39.8%; in experiment [5] (setting [7]) it was 22%; in experiment [5] (setting [8]), 97% (active); in experiment [5] (at 50.0 µM), 98.8% (active). The growth inhibition in experiment [6] (setting [7]) was 43%; in experiment [6] (setting [8]), 95% (active); in experiment [6] (at 50.0 µM) it was 97.2% (active).
With `O=C(NNc1ccccc1)OCc1ccccc1`, the growth inhibition in experiment [1] (setting [7]) was 41%; in experiment [1] (setting [8]), 79% (active); in experiment [1] (at 50.0 µM) it was 55%; in experiment [3] (setting [7]) it was 42%; in experiment [3] (setting [8]) it was 95% (active); in experiment [4] (setting [7]), 55%. Also, the growth inhibition was 97% (active) in experiment [4] (setting [8]); 50% in experiment [5] (setting [7]); 94% (active) in experiment [5] (setting [8]); 29% in experiment [6] (setting [7]); 84% (active) in experiment [6] (setting [8]); 32.5% in experiment [6] (at 50.0 µM).
Consider `COc1cc(/C=C/C(=O)CC(=O)/C=C/c2ccc(O)c(OC)c2)ccc1O`, for which the growth inhibition was 55% in experiment [1] (setting [7]); 95% (active) in experiment [1] (setting [8]); 83.8% (active) in experiment [1] (at 50.0 µM); 20% in experiment [3] (setting [7]); 89% (active) in experiment [3] (setting [8]); 88% (active) in experiment [3] (at 50.0 µM). Further, the growth inhibition in experiment [4] (setting [7]) was 15%; in experiment [4] (setting [8]), 88% (active); in experiment [4] (at 50.0 µM) it was 84.3% (active); in experiment [5] (setting [7]), 27%; in experiment [5] (setting [8]), 80% (active); in experiment [5] (at 50.0 µM) it was 83.7% (active). Moreover, the figures for the growth inhibition in experiment [6] (setting [7]), in experiment [6] (setting [8]) and in experiment [6] (at 50.0 µM) were 55%, 91% (active) and 85.5% (active), respectively.
Turning to `Nc1ncnc2c(C3OC(CO)C(O)C3O)c[nH]c12` (centres undefined), the growth inhibition in experiment [1] (setting [7]) is 26%; in experiment [1] (setting [8]) it was 92% (active); in experiment [2] (setting [7]), 14%; in experiment [2] (setting [8]), 92% (active); in experiment [3] (setting [7]) it was 35%; in experiment [3] (setting [8]), 96% (active). Besides, the growth inhibition in experiment [3] (at 50.0 µM) is 89% (active); in experiment [4] (setting [7]) it was 28%; in experiment [4] (setting [8]), 82% (active); in experiment [4] (at 50.0 µM), 88.2% (active); in experiment [5] (setting [7]) it was 45%; in experiment [5] (setting [8]), 94% (active). The growth inhibition was 71.1% (active) in experiment [5] (at 50.0 µM), 36% in experiment [6] (setting [7]) and 94% (active) in experiment [6] (setting [8]).
For the compound `CCCOC1N(c2ccc(C)cc2)NC(=O)C1(C)C` (centres undefined), the growth inhibition in experiment [1] (setting [7]) was 86% (active); in experiment [1] (setting [8]), 95% (active); in experiment [1] (at 50.0 µM), 83% (active); in experiment [2] (setting [7]) it was 82% (active); in experiment [2] (setting [8]) it was 94% (active); in experiment [2] (at 50.0 µM), 56.6%. For the same compound, the growth inhibition is 33% in experiment [3] (setting [7]); 96% (active) in experiment [3] (setting [8]); 50% in experiment [4] (setting [7]); 95% (active) in experiment [4] (setting [8]); 49% in experiment [5] (setting [7]); 93% (active) in experiment [5] (setting [8]). Besides, the growth inhibition in experiment [6] (setting [7]) is 65%; in experiment [6] (setting [8]) it was 99% (active); in experiment [6] (at 50.0 µM), 68.1%.
In the case of `Cc1cc(O)c2c(c1)C(=O)C(c1c(C)cc3c(c1O)C(=O)C1OC1C3=O)=CC2=O` (centres undefined), the growth inhibition is 98% (active) in experiment [1] (setting [7]); 96% (active) in experiment [1] (setting [8]); 76.8% (active) in experiment [1] (at 50.0 µM); 99% (active) in experiment [3] (setting [7]); 95% (active) in experiment [3] (setting [8]); 89.7% (active) in experiment [3] (at 50.0 µM). Moreover, the growth inhibition in experiment [4] (setting [7]) was 98% (active); in experiment [4] (setting [8]) it was 95% (active); in experiment [4] (at 50.0 µM), 79.3% (active); in experiment [5] (setting [7]), 99% (active); in experiment [5] (setting [8]), 95% (active); in experiment [5] (at 50.0 µM) it was 79.2% (active). Further, the growth inhibition is 98% (active) in experiment [6] (setting [7]), 97% (active) in experiment [6] (setting [8]) and 87.8% (active) in experiment [6] (at 50.0 µM).
Consider `Oc1ccc2ccccc2c1N=Nc1nccs1`, for which the growth inhibition was 27% in experiment [1] (setting [7]); 69% in experiment [1] (setting [8]); 82.8% (active) in experiment [1] (at 50.0 µM); 51% in experiment [2] (setting [7]); 92% (active) in experiment [2] (setting [8]); 91.1% (active) in experiment [2] (at 50.0 µM). Also, the growth inhibition is 98% (active) in experiment [3] (setting [7]); 90% (active) in experiment [3] (setting [8]); 74% (active) in experiment [4] (setting [7]); 86% (active) in experiment [4] (setting [8]); 96% (active) in experiment [5] (setting [7]); 85% (active) in experiment [5] (setting [8]). Besides, the growth inhibition in experiment [6] (setting [7]) was 36%; in experiment [6] (setting [8]), 77% (active); in experiment [6] (at 50.0 µM) it was 77.8% (active).
`O=C(/C=C/c1ccccc1)CCC1C(=O)c2ccccc2C1=O`: the growth inhibition in experiment [1] (setting [7]) is 24%; in experiment [1] (setting [8]), 40%; in experiment [1] (at 50.0 µM), 3.25%; in experiment [2] (setting [7]), 10%; in experiment [2] (setting [8]), 33%; in experiment [2] (at 50.0 µM), -9%. In addition, the growth inhibition in experiment [4] (setting [7]) was 10%; in experiment [4] (setting [8]) it was 20%; in experiment [4] (at 50.0 µM) it was 17.8%; in experiment [5] (setting [7]), 12%; in experiment [5] (setting [8]), 51%; in experiment [5] (at 50.0 µM) it was -12.6%. Also, the growth inhibition in experiment [6] (setting [7]) was 22%; in experiment [6] (setting [8]) it was 50%; in experiment [6] (at 50.0 µM), 4.6%.
Turning to `COc1cccc(NC(=O)c2c(SC)n[nH]c2N)c1`, the growth inhibition in experiment [1] (setting [7]) is 26%; in experiment [1] (setting [8]), 99% (active); in experiment [2] (setting [7]), 38%; in experiment [2] (setting [8]), 98% (active); in experiment [3] (setting [7]), 35%; in experiment [3] (setting [8]), 99% (active). For the same compound, the growth inhibition is 30% in experiment [4] (setting [7]); 75% (active) in experiment [4] (setting [8]); 43% in experiment [5] (setting [7]); 99% (active) in experiment [5] (setting [8]); 11% in experiment [6] (setting [7]); 91% (active) in experiment [6] (setting [8]).
